The list is not random: actives were taken first. Their share in the collection is about 3%.
SENP6 block = SENP6 protease inhibitors, primary screen, biochemical, luminescence, uHTS; Recombinant SENP6 catalytic domain, aminoluciferin luminescence; inhibition, % at 10 µM; 1.8% of 330,000 active; AID 2599, 2010;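 active = inhibition above about 50% at the single tested dose, limit read from the data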;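 note: plate controls were DMSO wells with enzyme for no effect and DMSO wells lacking enzyme for full effect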
Target sequence (Q9GZR1 628-1112 limits assumed): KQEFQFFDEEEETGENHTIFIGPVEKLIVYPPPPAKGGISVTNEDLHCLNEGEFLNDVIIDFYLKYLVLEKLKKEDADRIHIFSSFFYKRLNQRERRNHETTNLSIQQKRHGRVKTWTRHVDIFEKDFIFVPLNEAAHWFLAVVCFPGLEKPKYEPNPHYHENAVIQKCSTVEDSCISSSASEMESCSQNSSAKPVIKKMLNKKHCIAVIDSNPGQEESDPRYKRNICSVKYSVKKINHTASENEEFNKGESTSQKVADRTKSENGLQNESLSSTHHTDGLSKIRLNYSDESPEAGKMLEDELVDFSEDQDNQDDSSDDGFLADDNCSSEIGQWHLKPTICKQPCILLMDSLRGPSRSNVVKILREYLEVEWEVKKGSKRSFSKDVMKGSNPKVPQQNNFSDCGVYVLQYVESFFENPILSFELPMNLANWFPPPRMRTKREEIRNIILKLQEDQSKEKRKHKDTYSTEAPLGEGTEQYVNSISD
SENP7 inh = SENP7 protease inhibitors, primary screen, biochemical, luminescence, uHTS. Sentrin-specific protease 7 (Homo sapiens), Q9BQF6. recombinant SENP7, Z-RLRGG-aminoluciferin luminescence, 40 min. inhibition, % at 5 µM. 1.5% of 330,000 active;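 active = inhibition above about 50% at the single test dose, limit read from the data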;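 note: plate controls were DMSO with enzyme for no effect and no enzyme buffer wells for full effect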
SENP8 block-1 = SENP8 protease inhibitors, primary screen, biochemical, luminescence | Sentrin-specific protease 8 (Homo sapiens), Q96LD8 | purified SENP8, Z-RLRGG-aminoluciferin cleavage | inhibition, % at 10 µM | 1.2% of 330,000 active; in the data active = inhibition above about 50%
Target sequence (Q96LD8 whole entry, looked up): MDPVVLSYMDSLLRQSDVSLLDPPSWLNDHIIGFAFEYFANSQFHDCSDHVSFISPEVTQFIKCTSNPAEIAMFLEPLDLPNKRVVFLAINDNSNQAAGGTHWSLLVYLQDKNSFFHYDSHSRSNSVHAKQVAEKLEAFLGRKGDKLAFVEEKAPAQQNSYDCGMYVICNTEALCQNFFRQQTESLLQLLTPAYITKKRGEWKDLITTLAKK
PPC-1+TRAIL kill = compounds killing PPC-1 cancer cells with TRAIL present, primary screen, TRAIL potentiator project, ATPLite luminescence, uHTS; PPC-1 cells + TRAIL, ATPLite viability luminescence; cell killing (% activity), % at 4 µM or 5 µM; 0.41% of 220,000 active; AID 1443, 2008;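 active = cell killing above 50% in the first pass at 4 µM, then a duplicate retest at 5 µM averaging 50% or more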;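 note: plate controls were cells with TRAIL plus DMSO for no effect and medium-only wells lacking cells for full effect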
TRAIL sens C8 = viability loss with TRAIL in NB7+C8 cells, primary screen, TRAIL sensitizer project, cell-based, ATPlite luminescence; 1% of 360,000 active; inhibition (viability loss, TRAIL sensitization), % at 10 µM; AID 624354, 2012;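 active = compounds causing at least 50% loss of cell viability in the single-dose screen, relative to plate controls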
SENP8 block-2 = human SENP8 protease inhibitors, primary screen, biochemical, fluorescence, Nedd8 protein substrate, uHTS | Sentrin-specific protease 8 (Homo sapiens), Q96LD8 | recombinant SENP8 | inhibition, % at 20 µM | 0.64% of 360,000 active; in the data active = inhibition mostly above about 40%, no sharp cut-off; inactive = mostly below about 27%
SENP8 inh conf = human SENP8 protease inhibitors, confirmation, biochemical, Nedd8 protein substrate, single concentration; shares compounds with SENP8 block-2; AID 624319, 2012; inhibition, % at 25 µM; 15% of 1,400 active; purified SENP8, Nedd8-AMC/pro-Nedd8 cleavage fluorescence, 30 min; in the data active = inhibition mostly above about 39%, no sharp cut-off; inactive = mostly below about 34%
* marks the source's active call; other numbers are inactive results; . = not tested or not shown.

SMILES | SENP6 block | SENP7 inh | SENP8 block-1 | PPC-1+TRAIL kill | TRAIL sens C8 | SENP8 block-2 | SENP8 inh conf
CC1=NN(C(=O)c2ccncc2)C(=O)C1N=Nc1ccc2ccccc2c1 (stereo not drawn) | . | . | . | . | 29.4 | 34.2 | .
COc1ccc(C(C)(O)c2nc(-c3ccccc3OC)cs2)cc1 (stereo not drawn) | . | . | . | . | 15.7 | 13.5 | .
O=C(N/N=C/c1ccc([N+](=O)[O-])o1)c1ccccc1-n1cccc1 | 2.3 | 1.6 | 3.0 | . | 40.8 | 42.3* | 21.1
CCCOC(=O)c1cccc(NC(=O)C(C)(C)C)c1 | 13.8 | 4.1 | 0.6 | 4.7 | -1.5 | 42.5* | -2.4
COc1cc(-c2cc(C(=O)N3CCN(c4ccccn4)CC3)c3ccccc3n2)cc(OC)c1OC | 0.8 | 1.1 | -3.3 | . | 20.0 | -340.9 | .
COc1ccc(Br)cc1C1CC(=O)N2CN(C)CSC2=C1C#N (stereo not drawn) | -1.7 | 15.7 | 1.3 | -10.3 | 24.1 | 65.1* | 0.7
O=[N+]([O-])c1ccc(Nc2ccccc2)c2nonc12 | -3.5 | 1.3 | -9.2 | . | -6.0 | 49.2* | 16.8
CN(C)c1ccc(NC(=O)c2ccc(COc3cccc(Cl)c3)o2)cc1 | -23.2 | -9.4 | -11.1 | 33.1 | 1.5 | 35.8 | .
Cc1nn(-c2ccccc2)c(Cl)c1C(=O)NCC(=O)O | -2.2 | 5.0 | 1.4 | 9.7 | -8.9 | 18.0 | .
Cc1ccc(C(=O)N2CCN(c3ccc([N+](=O)[O-])c(NCc4ccco4)c3)CC2)cc1 | -10.1 | 5.6 | -4.8 | 23.9 | -8.6 | 48.0* | 14.4
O=C(NCCc1ccccc1)c1nc(-c2cccs2)no1 | -3.5 | 8.3 | -12.2 | 14.0 | -10.9 | 13.4 | .
CC(C)(C)NS(=O)(=O)c1ccc(OCC(=O)NCC2CCCO2)cc1 (stereo not drawn) | -8.8 | -10.9 | -9.6 | . | -14.4 | 2.8 | .
COc1ccc(NCc2nnc(SCC(=O)N3CCCc4ccccc43)n2C)cc1 | 10.6 | -11.4 | -5.1 | 8.6 | -1.0 | 60.1* | 16.8
O=C1CC(CC(=O)N/N=C/c2ccccc2[N+](=O)[O-])=NN1 | 11.1 | 11.4 | -0.2 | -4.2 | -4.9 | 40.4* | 12.8
Cc1ccc(C)c(C(=O)C(C)OC(=O)CN2C(=O)NC3(CC(C)CC(C)(C)C3)C2=O)c1 (stereo not drawn) | -11.6 | -2.9 | 3.6 | . | -7.0 | 6.4 | .
CCn1ccc(C(=O)Nc2ccc(N(C)C(C)=O)cc2)n1 | 7.9 | -2.3 | -5.6 | 24.1 | -0.1 | 27.6 | .
CC(/C=C/C(=O)c1ccc(C)cc1)=C\c1ccccc1 | -0.8 | 3.4 | -17.1 | 2.4 | 13.5 | 46.2* | 17.2
Cc1[nH]n(-c2ccc(Cl)cc2)c(=O)c1C=Nc1ccc(S(=O)(=O)N2CCOCC2)cc1 | 9.1 | 13.3 | -5.9 | 1.8 | 16.6 | 47.1* | 16.7
CS(=O)(=O)c1ccc2nc(NC(=O)c3ccc(Cn4cc(Br)cn4)o3)sc2c1 | -5.2 | -1.0 | -4.5 | . | 13.7 | -412.4 | .
O=C(Nc1cccnc1)c1ccc([N+](=O)[O-])s1 | 10.2 | 10.2 | 2.8 | . | 14.9 | 43.2* | 29.9
COc1ccc(C2C(C(=O)N3CC(C)CC(C)C3)c3ccccc3C(=O)N2C)cc1 (stereo not drawn) | 2.1 | 1.7 | 1.1 | -0.2 | 27.9 | 12.4 | .
CCC(=O)OCC(=O)c1c(N)n(Cc2ccccc2)c(=O)n(C)c1=O | 10.3 | 0.7 | -1.5 | 10.8 | 0.8 | -24.8 | .
COCC(=O)N1CCN(c2ccc([N+](=O)[O-])cc2)CC1 | -3.3 | 4.2 | -4.0 | 27.3 | -4.3 | 42.0* | 25.9
C=CC[C@]12C[C@@H](OC)C(=O)C=C1O[C@@H](c1ccc(OC)c(OC)c1)[C@H]2C | -2.8 | -2.2 | 4.2 | . | 13.0 | 41.5* | 11.4
CNc1nc(Oc2ccc(=O)n(C)n2)nc(N2CCOCC2)n1 | 10.8 | 5.1 | 1.3 | 11.1 | -0.4 | 43.9* | 1.1
SMILES | SENP6 block | SENP7 inh | SENP8 block-1 | PPC-1+TRAIL kill | TRAIL sens C8 | SENP8 block-2 | SENP8 inh conf
COc1ccc(C(=O)Nc2ccc(C(=O)N3CCC(C)CC3)cc2)cc1OC | -15.4 | -2.1 | -6.8 | . | 12.3 | 8.1 | .
CC1CC2(CC(CN(C3CCCCC3)C3CCCCC3)OC2=O)C(=O)O1 (stereo not drawn) | . | . | . | . | 2.9 | 11.5 | .
Cc1cc(C)c2c(c1)/C(=N/Nc1ccc(S(N)(=O)=O)cc1[N+](=O)[O-])CCC2 | -3.1 | 8.6 | 3.1 | 8.5 | 1.6 | 53.1* | -2.7
C[C@@H]1CN(C(=O)c2nc3ccc(Cl)cn3c2CN2CCc3sccc3C2)C[C@H](C)O1 | 7.9 | -4.1 | 3.6 | 16.2 | -5.4 | 43.1* | 21.0
COCc1[nH][nH]c(=O)c1C=Nc1ccc(Cl)cc1 | 0.5 | -0.7 | -4.6 | 6.3 | -1.5 | 48.2* | 17.0
Cc1ccc(O)c(-c2cc(-c3cccc(F)c3)n[nH]2)c1 | -10.1 | 16.0 | 5.5 | 27.1 | 25.3 | 3.8 | .
COc1c2ccccc2nn1C(C)C | . | . | . | . | 11.5 | 2.3 | .
O=C(O)c1c(N2CCCCC2)ccc([N+](=O)[O-])c1N1CCCCC1 | -4.1 | 7.4 | -1.9 | 3.2 | 9.9 | 40.3* | 23.0
O=C(NC1CCCCC1)C(c1ccnc2ccccc12)N1CCc2ccccc2C1 (stereo not drawn) | . | . | . | . | 1.5 | 51.1* | 91.1*
COc1cc(OC)c(OC)cc1/C=C1\CCC(C2CCCC2)C1=O (stereo not drawn) | -12.7 | -3.4 | -1.6 | 13.7 | 7.3 | -215.0 | .
C[C@@H]1CN([C@@H](C)CO)C(=O)c2cc(C#CC3CCCCC3)cnc2O[C@@H]1CN(C)S(=O)(=O)c1ccc(F)cc1 | . | . | . | . | -6.2 | -39.4 | .
CC(=O)NN1C(=O)c2ccc3c4c(ccc(c24)C1=O)C(=O)N(NC(C)=O)C3=O | 28.1 | 19.7 | 11.0 | . | 47.5 | 35.0* | 54.4*
COC(=O)c1ccccc1-n1c(C)nc(=O)c(-c2ccccc2)c1C | -20.2 | -7.9 | -8.2 | . | -10.9 | 5.5 | .
O=[N+]([O-])c1c(NCCCO)cc(SCc2ccco2)c2nonc12 | 45.2 | 13.6 | 10.9 | -8.6 | 5.0 | 41.5* | 29.5
Cc1ccc(Cl)cc1N1CCN(c2cccc[n+]2C)CC1 | -3.8 | -3.3 | -3.2 | 13.3 | 18.1 | 18.3 | .
c1coc(-c2nnc(-c3cccs3)o2)c1 | 3.2 | 15.6 | -7.1 | 21.8 | 12.8 | -230.2 | .
O=c1cc(-c2ccc(O)cc2)oc2cc(O)c([C@@H]3O[C@H](CO)[C@@H](O)[C@H](O)[C@H]3O)c(O)c12 | -19.6 | 6.3 | -2.2 | . | -9.0 | 44.7* | 9.6
COc1ccc(C(=O)N2CCC(n3c(C)nc4cc(F)ccc43)CC2)cc1 | -19.4 | -4.0 | -2.9 | 5.5 | 0.5 | 0.6 | .
CN(C)c1ccc(NC(=O)C2C3C=CC(C3)C2C(=O)O)cc1 (stereo not drawn) | 26.0 | 8.6 | -0.1 | . | 20.1 | 51.1* | 3.7
CC1CCCN(c2cc(N(C)CCO)c([N+](=O)[O-])c3nonc23)C1 (stereo not drawn) | -5.7 | 1.2 | 0.8 | 11.1 | 3.0 | 48.8* | 1.2

Screening results from PubChem.
